A short description of experiment [1]: E. coli DRC41 culture turbidity changes, primary screen, E. coli filamentation inducer project, strain DRC41, OD650, 48 h (AID 1152).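 Further: E. coli MC1000 strain DRC41 lacking acrAB efflux pump and sulA.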 Particulars: E. coli DRC41 (acrAB sulA), higher = more signal, called active from +8 up or from −8 down.
Experiment [2] in a line: small-molecule binders of probe aLefty1, primary screen, biochemical, small-molecule microarray, 635/667 nm fluorescence (AID 1153).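 Further: score merges spot fluorescence with signal-to-noise ratio from the scanned slide images.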 Particulars: higher = more signal.
Experiment [3] can be described thus: PSAC antagonists in infected red cells, primary screen, cell-based, P. falciparum Indochina, OD700, 1 h (AID 1154). Conditions: P. falciparum Indochina infected RBC osmotic lysis, higher = more signal, called active from +8 up or from −8 down.
Experiment [4] is described as follows: PSAC antagonists in infected red cells, primary screen, cell-based, P. falciparum Indochina, OD700, 2 h (AID 1155).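 Further: lysis reports solute entry through the parasite surface anion channel PSAC; channel blockers reduce lysis of infected cells.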 Conditions: P. falciparum Indochina infected erythrocytes, osmotic lysis OD700; higher = more signal, called active from +8 up or from −8 down.
Experiment [5] can be described thus: osmotic lysis modulators in infected erythrocytes, primary screen, PSAC antagonist project, cell-based, P. falciparum Indochina, OD700, 3 h (AID 1156). Particulars: higher = more signal, called active from +8 up or from −8 down.
Experiment [6] in a line: PSAC antagonists in infected red cells, primary screen, cell-based, P. falciparum Indochina, OD700, 18 h (AID 1157). Particulars: P. falciparum Indochina infected erythrocytes, osmotic lysis OD700, 18 h; higher = more signal, called active from +8 up or from −8 down.
A short description of experiment [7]: modulators of S6 phosphorylation in cells, primary screen, cell-based, A549, cytoblot, luminescence, serum-stimulated (AID 1158).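 Further: serum-stimulated A549 lung adenocarcinoma cells; signal is phosphorylated S6 detected by cytoblot immunostaining with HRP secondary.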 Conditions: A549 phospho-S6 cytoblot, 5 h, higher = more signal.
The target in experiment [8] is NADPH oxidase 2 (Homo sapiens) (UniProt P04839). Put plainly: NOX2-dependent H2O2 signal modulators, primary screen, NOX inhibitor project, cell-based, HEK293-NOX2, PMA-stimulated, Amplex Red fluorescence (AID 1159). Further: test concentration not given here. Conditions: 45 min, higher = more signal, called active from +8 up or from −8 down.
Experiment [9] deals with NADPH oxidase 4 (Homo sapiens) (UniProt Q9NPH5). Briefly: NOX4-dependent H2O2 signal modulators, primary screen, NOX inhibitor project, cell-based, HEK293-NOX4, tetracycline-induced, Amplex Red fluorescence (AID 1160). Particulars: 45 min, higher = more signal, called active from +8 up or from −8 down.
In experiment [10] the target is NADPH oxidase 5 (Homo sapiens) (UniProt Q96PH1). Briefly: NOX5-dependent H2O2 signal modulators, primary screen, NOX inhibitor project, cell-based, HEK293-NOX5, Amplex Red fluorescence (AID 1161). Conditions: HEK293-NOX5, ionomycin, 45 min, higher = more signal.
The nature of experiment [11]: A549 cell viability effects, profiling panel, calcein-AM fluorescence, 48 h, basal (AID 1162). Further: test concentration not given here. Conditions: higher = more signal.
Experiment [12] in a line: adipocyte viability effects, profiling panel, cell-based, 3T3-L1 adipocytes, calcein-AM fluorescence, 48 h, basal (AID 1163). Further: test concentration not given here. Particulars: 3T3-L1 adipocytes viability, higher = more signal.
Experiment [13] can be described thus: HepG2 cell viability effects, profiling panel, calcein-AM fluorescence, 48 h, basal (AID 1164). Further: test concentration not given here. Conditions: higher = more signal.
A short description of experiment [14]: MM1S cell viability effects, profiling panel, calcein-AM fluorescence, 48 h, basal (AID 1165).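 Further: viability of MM1S multiple myeloma cells under basal unstimulated conditions; test concentration not given here.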 Conditions: higher = more signal.
Experiment [15] in a line: basal RPMI8226 viability, no added stimulus, profiling panel, cell-based, calcein-AM fluorescence, 48 h, PK04 Diversity Set (AID 1166).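 Further: cells grown under basal conditions without added stimulus; test concentration not given here.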 Conditions: RPMI8226 myeloma viability, higher = more signal.
Experiment [16] is described as follows: basal HepG2 mitochondrial membrane potential changes, profiling panel, cell-based, JC-1 fluorescence, 24 h, 100 nL compound (AID 1167). Further: test concentration not given here. Conditions: higher = more signal.
Experiment [17] can be described thus: basal 3T3-L1 adipocyte mitochondrial potential changes, profiling panel, cell-based, JC-1 fluorescence, 3T3-L1 adipocytes, 24 h, 100 nL compound (AID 1168). Further: test concentration not given here. Particulars: JC-1 mitochondrial fluorescence, higher = more signal, called active from +8 up or from −8 down.
Experiment [18] in a line: basal RPMI8226 mitochondrial membrane potential changes, profiling panel, cell-based, JC-1 fluorescence, 24 h, 100 nL compound (AID 1169). Further: test concentration not given here. Conditions: RPMI8226 myeloma, JC-1 mitochondrial potential fluorescence, higher = more signal.
Experiment [19] is described as follows: basal MM1S mitochondrial membrane potential changes, profiling panel, cell-based, JC-1 fluorescence, 24 h, 100 nL compound (AID 1170). Further: test concentration not given here. Conditions: higher = more signal.
The nature of experiment [20]: A549 lung cancer cell viability effects, profiling panel, resazurin fluorescence, 24 h, PK04 Diversity Set (AID 1171). Further: test concentration not given here. Conditions: higher = more signal, called active from +8 up or from −8 down. On the technique in general: Resazurin is reduced to fluorescent resorufin, in cell work by metabolically active cells.

Calls of active or inactive are those of the source.

NADPH oxidase 4 (Homo sapiens), sequence (Q9NPH5 whole entry, looked up): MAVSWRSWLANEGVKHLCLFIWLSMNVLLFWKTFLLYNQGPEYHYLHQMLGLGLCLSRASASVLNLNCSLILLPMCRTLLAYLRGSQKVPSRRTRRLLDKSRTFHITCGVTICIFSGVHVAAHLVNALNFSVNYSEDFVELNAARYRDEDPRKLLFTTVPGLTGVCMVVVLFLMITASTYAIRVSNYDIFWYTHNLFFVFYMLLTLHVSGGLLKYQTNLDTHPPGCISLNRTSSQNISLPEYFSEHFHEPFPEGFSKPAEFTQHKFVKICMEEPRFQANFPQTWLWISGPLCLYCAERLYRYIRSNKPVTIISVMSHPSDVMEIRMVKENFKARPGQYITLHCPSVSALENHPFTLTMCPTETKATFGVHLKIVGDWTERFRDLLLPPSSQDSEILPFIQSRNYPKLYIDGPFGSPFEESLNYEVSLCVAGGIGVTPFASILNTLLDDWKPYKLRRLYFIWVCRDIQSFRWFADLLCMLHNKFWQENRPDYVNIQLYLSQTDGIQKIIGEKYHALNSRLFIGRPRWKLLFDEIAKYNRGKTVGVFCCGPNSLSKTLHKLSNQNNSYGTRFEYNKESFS
NADPH oxidase 5 (Homo sapiens), sequence (Q96PH1 whole entry, looked up): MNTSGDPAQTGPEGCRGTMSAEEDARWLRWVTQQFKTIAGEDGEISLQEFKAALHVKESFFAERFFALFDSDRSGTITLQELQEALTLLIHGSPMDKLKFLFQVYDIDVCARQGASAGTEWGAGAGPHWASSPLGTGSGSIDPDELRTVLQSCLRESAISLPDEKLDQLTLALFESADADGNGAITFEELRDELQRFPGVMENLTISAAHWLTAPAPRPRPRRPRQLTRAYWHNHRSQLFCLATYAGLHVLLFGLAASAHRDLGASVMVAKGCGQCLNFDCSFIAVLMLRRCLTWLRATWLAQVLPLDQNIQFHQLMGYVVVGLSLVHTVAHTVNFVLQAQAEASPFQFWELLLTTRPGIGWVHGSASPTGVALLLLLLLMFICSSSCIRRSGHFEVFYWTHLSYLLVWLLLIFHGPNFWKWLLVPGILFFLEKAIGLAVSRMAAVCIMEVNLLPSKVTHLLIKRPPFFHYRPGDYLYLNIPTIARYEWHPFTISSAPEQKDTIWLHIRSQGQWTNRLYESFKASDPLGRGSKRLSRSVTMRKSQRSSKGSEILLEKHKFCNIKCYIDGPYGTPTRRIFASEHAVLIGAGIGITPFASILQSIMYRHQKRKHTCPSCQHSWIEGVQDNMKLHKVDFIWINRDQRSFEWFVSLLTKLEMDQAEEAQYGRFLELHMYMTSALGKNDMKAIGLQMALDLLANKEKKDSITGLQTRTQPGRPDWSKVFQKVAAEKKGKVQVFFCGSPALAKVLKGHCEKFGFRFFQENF
NADPH oxidase 2 (Homo sapiens), sequence (P04839 whole entry, looked up): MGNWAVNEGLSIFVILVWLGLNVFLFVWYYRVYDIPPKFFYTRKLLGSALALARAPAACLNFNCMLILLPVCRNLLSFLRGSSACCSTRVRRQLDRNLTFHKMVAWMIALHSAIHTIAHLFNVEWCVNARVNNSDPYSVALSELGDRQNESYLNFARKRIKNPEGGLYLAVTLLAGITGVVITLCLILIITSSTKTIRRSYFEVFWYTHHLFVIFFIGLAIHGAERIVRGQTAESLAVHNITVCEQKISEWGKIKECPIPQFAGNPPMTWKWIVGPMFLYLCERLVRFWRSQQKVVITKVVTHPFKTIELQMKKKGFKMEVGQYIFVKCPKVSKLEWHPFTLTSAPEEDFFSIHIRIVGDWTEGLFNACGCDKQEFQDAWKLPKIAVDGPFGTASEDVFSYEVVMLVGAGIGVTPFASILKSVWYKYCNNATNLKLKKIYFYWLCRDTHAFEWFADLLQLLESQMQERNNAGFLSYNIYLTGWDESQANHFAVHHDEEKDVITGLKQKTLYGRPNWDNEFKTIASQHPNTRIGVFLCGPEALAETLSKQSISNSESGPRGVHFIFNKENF

For `C=CCOC(=O)[C@@H]1[C@H]2C(=O)O[C@H](c3ccccc3)[C@H](c3ccccc3)N2[C@H](c2ccc(OCCOC(=O)[C@@H]3C[C@@H]4C(=O)N[C@@H](CCCCNC(C)=O)C(=O)N4[C@@H]3c3ccc(O)cc3)cc2)[C@@]12C(=O)Nc1ccc(I)cc12`, the z-score in [1] was 0.158 (inactive); in experiment [3], 0.978 (inactive); in experiment [4] it was 1.08 (inactive); in experiment [5] it was 1.45 (inactive); in [6], 0.718 (inactive); in experiment [7], -0.581. Further, the z-score in experiment [8] was 1.42 (inactive); in [9], 1.35 (inactive); in experiment [10], 0.716; in experiment [11] it was 0.32; in [12], -0.571; in experiment [13], -0.179. The z-score in experiment [14] is -0.154; in experiment [15], 0.165; in experiment [16], -0.396; in [17] it was 1.21 (inactive); in experiment [18] it was -0.482; in experiment [19], -1.14. Also, the z-score in [20] is 0.873 (inactive). Besides, the composite z-score in [2] turned out to be 0.998.

For the molecule `COC(=O)[C@]1(Cc2ccccc2N=[N+]=[N-])N=C(c2ccc(OCCCO)cc2)O[C@@H]1c1ccccc1`, the z-score is 0.738 (inactive) in experiment [1]; 28.2 (active) in experiment [3]; 27.2 (active) in [4]; 1.06 (inactive) in experiment [5]; 7.41 (inactive) in [6]; 0.777 in experiment [7]. For the same molecule, the z-score is -1.49 (inactive) in experiment [8]; -0.013 (inactive) in experiment [9]; -1.12 in [10]; -3.71 in experiment [11]; 0.561 in experiment [12]; -5.71 in experiment [13]. The z-score was -3.66 in [14]; -4.01 in experiment [15]; -2.54 in experiment [16]; 0.911 (inactive) in experiment [17]; -1.01 in experiment [18]; -2.86 in experiment [19]. Besides, the z-score in [20] is -5.19 (inactive). Further, the composite z-score in [2] is -0.111.

As for `COc1cccc(C)c1NC(=O)O[C@H]1[C@H](OC(=O)Nc2ccccc2)[C@H](OC(=O)Nc2ccccc2)[C@@H](OC)O[C@@H]1CO`, the z-score is -1.05 (inactive) in experiment [1]; 7.38 (inactive) in experiment [3]; 1.34 (inactive) in experiment [4]; -0.446 (inactive) in experiment [5]; 0.89 (inactive) in experiment [6]; -0.26 in experiment [7]. Also, the z-score in experiment [8] is 0.0936 (inactive); in experiment [9], -0.91 (inactive); in experiment [10], -0.89; in experiment [11], -1.09; in [12], 0.93; in experiment [13], -1.1. For the same molecule, the z-score in [14] was -2.53; in experiment [15], -2.81; in [16], 0.321; in experiment [17] it was 0.306 (inactive); in experiment [18] it was -1.1; in [19] it was 0.268. Besides, the z-score in experiment [20] is -2.57 (inactive). This molecule displayed a composite z-score in experiment [2] of 0.211.

As to `COC(=O)[C@@]1(Cc2ccccc2)[C@H]2c3cc(C(=O)N(C)C)n(Cc4ccccn4)c3C[C@H]2CN1C(=O)c1ccccc1`, the z-score was -1.59 (inactive) in experiment [1]; 1.32 (inactive) in [3]; 0.458 (inactive) in experiment [4]; 0.365 (inactive) in experiment [5]; 0.544 (inactive) in experiment [6]; -0.733 in experiment [7]. Also, the z-score in experiment [8] is 0.048 (inactive); in [9] it was -1.87 (inactive); in experiment [10] it was -2.08; in [11] it was -1.43; in [12] it was -0.125; in experiment [13] it was -0.468. The z-score is -1 in experiment [14]; -1.71 in [15]; 0.428 in experiment [16]; -0.698 (inactive) in experiment [17]; 0.00235 in experiment [18]; -0.135 in experiment [19]. Besides, the z-score in experiment [20] was -0.712 (inactive). Besides, in experiment [2], the composite z-score was determined as 0.378.

Regarding `C[N+](C)(C)CCCC[C@@H]1NC(=O)[C@@H]2C[C@H](C(=O)O)[C@H](c3cccc(OCCO)c3)N2C1=O`, the z-score in experiment [1] was 1.03 (inactive); in experiment [3], 2.2 (inactive); in experiment [4] it was 0.157 (inactive); in experiment [5], -1.84 (inactive); in experiment [6], 0.276 (inactive); in [7] it was 1.44. The z-score is 1.83 (inactive) in [8]; 0.877 (inactive) in [9]; 1.01 in experiment [10]; 1.58 in [11]; 0.185 in experiment [12]; 0.403 in experiment [13]. Besides, the z-score in experiment [14] is 0.305; in experiment [15] it was 0.367; in experiment [16] it was 2.43; in experiment [17] it was 0.204 (inactive); in experiment [18], 0.423; in [19] it was 0.17. In addition, the z-score in [20] is 1.13 (inactive). Besides, the composite z-score in experiment [2] is -0.286.

As for `O=C1N(CCS(=O)(=O)c2ccccc2)c2ccccc2[C@H]2OC(c3ccc(OCCCO)cc3)=N[C@@]12CCS(=O)(=O)c1ccccc1`, the z-score in [1] was 0.401 (inactive); in [3] it was 28.2 (active); in experiment [4], 26.3 (active); in [5], 3.35 (inactive); in experiment [6], 4.36 (inactive); in [7], -0.357. For the same molecule, the z-score is 1.76 (inactive) in [8]; 0.492 (inactive) in experiment [9]; 1.46 in [10]; 0.571 in [11]; 0.771 in experiment [12]; 0.504 in experiment [13]. Also, the z-score is 0.201 in experiment [14]; -0.0504 in experiment [15]; -0.38 in experiment [16]; 2.29 (inactive) in experiment [17]; -0.371 in experiment [18]; -1.23 in experiment [19]. Moreover, the z-score in experiment [20] is 0.789 (inactive). Besides, the composite z-score in experiment [2] turned out to be 0.582.

On to `O=C1c2ccccc2[C@](Cc2ccccc2I)(C(=O)NCC(F)(F)F)[C@H](c2ccc(CO)cc2)N1Cc1ccccc1`, for which the z-score was 0.131 (inactive) in [1]; 2.39 (inactive) in [3]; 0.111 (inactive) in experiment [4]; 0.369 (inactive) in [5]; 0.278 (inactive) in [6]; -0.261 in [7]. Also, the z-score in [8] was 0.738 (inactive); in experiment [9] it was -0.16 (inactive); in experiment [10], 1.14; in experiment [11], 0.535; in [12], 0.489; in experiment [13], 0.43. Besides, the z-score in [14] is -0.441; in [15], -1.67; in experiment [16], -0.0706; in experiment [17] it was -0.0813 (inactive); in experiment [18], -0.332; in [19], -0.645. Also, the z-score in experiment [20] is 1.1 (inactive). In addition, in [2], the composite z-score is -0.229.

Values taken from PubChem BioAssay.
